The subject of experiment [1] is Human papillomavirus type 1a protein E7 (residues 44-93). The experiment in a line: small molecules binding HPV E7 44-93 – biochemical, small-molecule microarray, residues 44-93, 635 nm fluorescence, primary screen (AID 1108).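 Further: E7 fragment applied at 1 µg/mL in TBST for 1 h at 4 C; score combines spot fluorescence with its signal to noise ratio.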 To be noted: fluorescence 635 nm, higher = more signal.
Experiment [2] in a line: hepatitis C replication reporter changes, two-sided – Huh7 cells, luciferase reporter, HCV replication inhibitor project, primary screen (AID 1109).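 Further: huh7 hepatoma cells harbouring a luciferase neomycin HCV replicon reporter; luciferase luminescence as measure of HCV replicon replication; test concentration not given here.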 To be noted: Huh7 HCV replicon luciferase reporter, 48 h; higher = more signal.
The target of experiment [3] is Left-right determination factor 2 (Homo sapiens) (UniProt O00292). The experiment is described as follows: small molecules binding LEFTY2 protein – biochemical, small-molecule microarray, 635 nm fluorescence scan, primary screen (AID 1110). To be noted: higher = more signal.
The target of experiment [4] is Calmodulin-1 (Homo sapiens) (UniProt P0DP23). The experiment in a line: small molecules binding calmodulin-1 with EGTA – biochemical, small-molecule microarray, Cy5-labelled CALM1, profiling panel (AID 1111).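 Further: labelled calmodulin applied in Tris saline Tween buffer holding calcium plus EGTA and DTT.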 To be noted: Cy5-CALM1 binding fluorescence, higher = more signal.
For experiment [5] the target is unchanged. The experiment in a line: small molecules binding Ca-loaded calmodulin-1 – biochemical, small-molecule microarray, Cy5-labelled CALM1, plus calcium, artefact control for SMM control-protein annotation, profiling panel (AID 1112).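 Further: score merges spot fluorescence with signal to noise from triplicate slides.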 To be noted: Cy5-CALM1 binding fluorescence, higher = more signal.
A short description of experiment [6]: probe aWnt5a binding to arrayed compounds – biochemical, biotinylated probe, 635/667 nm fluorescence, primary screen (AID 1113).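 Further: score merges 667 nm fluorescence intensity with signal-to-noise per printed feature.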 To be noted: small-molecule microarray, higher = more signal.
Experiment [7] is described as follows: probe aShh binding to arrayed compounds – biochemical, biotinylated probe, 635/667 nm fluorescence, primary screen (AID 1114).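 Further: probe is biotin-labelled aShh protein from a stem cell growth factor screen; measures binding of labelled protein to compounds printed on the slide; score merges feature fluorescence at 667 nm with signal-to-noise.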 Particulars: small-molecule microarray, higher = more signal.
Experiment [8] is described as follows: probe aNog binding to arrayed compounds – biochemical, biotinylated probe, 635/667 nm fluorescence, primary screen (AID 1115).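 Further: probe is biotinylated aNog protein used at 0.15 µg/mL for 1 h at 4 C; z-score combines 667 nm fluorescence of each spot with its signal to noise.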 To be noted: small-molecule microarray, higher = more signal.
The target of experiment [9] is Torsin-1A-interacting protein 1 (Homo sapiens) (UniProt Q5JTV8). The experiment in a line: compound microarray binding of lysate hLAP1 – cell lysate, small-molecule microarray, COS7 lysate, 635/667 nm fluorescence, primary screen (AID 1116). Particulars: 635 nm fluorescence, higher = more signal.
The target of experiment [10] is Alpha-bungarotoxin (Bungarus multicinctus) (UniProt P60615). The experiment is described as follows: compounds binding labelled alpha-BTX control protein – biochemical, small-molecule microarray, Alexa647 label, 635/667 nm fluorescence, artefact control for SMM control protein annotation, profiling panel (AID 1117). To be noted: alpha-BTX-A647 binding fluorescence, higher = more signal.

The target of experiment [11] is Albumin (Bos taurus) (UniProt P02769). The experiment in a line: compounds binding labelled BSA control protein – biochemical, small-molecule microarray, Alexa647 label, 635/667 nm fluorescence, artefact control for SMM control protein annotation, profiling panel (AID 1118).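 Further: score merges 667 nm emission intensity and signal-to-noise per printed compound spot.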 Particulars: BSA-A647 binding, fluorescence 635 nm, higher = more signal.
Experiment [12] is described as follows: probe aXIP binding to arrayed compounds – biochemical, NeuroSMM set, 635/667 nm fluorescence, primary screen (AID 1119).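 Further: probe is the protein aXip251-270 applied at 1 µg/mL to compound-printed slides; binding of probe to printed compounds measured as 667 nm fluorescence plus signal to noise.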 Particulars: small-molecule microarray, higher = more signal, called active from +8 up or from −8 down.
The nature of experiment [13]: probe aNOTCH3 binding on compound microarray – biochemical, small-molecule microarray, 635/667 nm fluorescence, primary screen (AID 1120).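 Further: probe is a biotin-tagged antibody raised against NOTCH3 rather than NOTCH3 protein; score merges spot fluorescence near 667 nm with spot signal to noise.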 Particulars: higher = more signal.
The nature of experiment [14]: probe aNOTCH2 binding on compound microarray – biochemical, small-molecule microarray, 635/667 nm fluorescence, primary screen (AID 1121).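 Further: score merges feature fluorescence read at 667 nm with its signal to noise.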 To be noted: higher = more signal.
Experiment [15] deals with Carbonic anhydrase 2 (Homo sapiens) (UniProt P00918). The experiment in a line: compounds binding carbonic anhydrase 2 – biochemical, small-molecule microarray, Alexa647-labelled CAII, profiling panel (AID 1122). Particulars: CAII-A647 binding fluorescence, higher = more signal.
Experiment [16] can be described thus: COS7 lysate on small-molecule microarray, probe aHis, 635 nm (AID 1123).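 Further: z-score combines 667nm fluorescence intensity with signal-to-noise per printed compound spot.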 Particulars: COS7 cell lysate, fluorescence, higher = more signal.
Experiment [17] can be described thus: probe aLAP1 signal on lysate-treated microarray – cell lysate, small-molecule microarray, COS7 lysate, primary screen (AID 1124).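 Further: lysate comes from COS7 cells expressing LAP1 and is applied at 0.3 µg/mL; score merges spot fluorescence near 667 nm with signal-to-noise over triplicate slides.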 Particulars: probe aLAP1, fluorescence, higher = more signal.
The subject of experiment [18] is Sam68 (KHDRBS1). The experiment in a line: compounds binding KHDRBS1 protein – biochemical, small-molecule microarray, 635 nm fluorescence, primary screen (AID 1125).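 Further: score merges 667 nm channel intensity with signal to noise over triplicate slides.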 Particulars: higher = more signal.
Experiment [19] deals with Chordin-like protein 2 (CHRDL2). The experiment in a line: compounds binding chordin-like 2 – biochemical, small-molecule microarray, 635 nm fluorescence, primary screen (AID 1126).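 Further: printed compound slides probed with Chrdl2 protein at 4 µg/mL for 1 h at 4 C; score merges 667 nm emission intensity with signal to noise over three replicate slides.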 Particulars: fluorescence 635 nm, higher = more signal.
For experiment [20], the target named is Concanavalin-A (Canavalia ensiformis) (UniProt P02866). The experiment in a line: compounds binding concanavalin A lectin – biochemical, small-molecule microarray, Alexa647 label, 635 nm, artefact control for SMM control protein annotation, primary screen (AID 1127).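 Further: z combines 667 nm emission intensity with signal-to-noise across three replicate slides.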 Particulars: ConA-A647 binding fluorescence, higher = more signal.

Calls of active or inactive are those of the source.

Alpha-bungarotoxin (Bungarus multicinctus), sequence (P60615 whole entry, looked up): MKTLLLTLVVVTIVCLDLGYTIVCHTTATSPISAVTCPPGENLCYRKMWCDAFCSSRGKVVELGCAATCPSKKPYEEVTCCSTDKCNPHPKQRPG
Concanavalin-A (Canavalia ensiformis), sequence (P02866 whole entry, looked up): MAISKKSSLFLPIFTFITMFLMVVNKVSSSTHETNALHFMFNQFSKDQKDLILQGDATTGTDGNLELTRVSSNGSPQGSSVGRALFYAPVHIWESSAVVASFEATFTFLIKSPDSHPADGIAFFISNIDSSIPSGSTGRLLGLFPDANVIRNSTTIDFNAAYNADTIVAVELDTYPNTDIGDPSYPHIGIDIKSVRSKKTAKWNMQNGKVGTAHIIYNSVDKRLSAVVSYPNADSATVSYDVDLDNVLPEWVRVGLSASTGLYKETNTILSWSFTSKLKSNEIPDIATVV
Albumin (Bos taurus), sequence (P02769 whole entry, looked up): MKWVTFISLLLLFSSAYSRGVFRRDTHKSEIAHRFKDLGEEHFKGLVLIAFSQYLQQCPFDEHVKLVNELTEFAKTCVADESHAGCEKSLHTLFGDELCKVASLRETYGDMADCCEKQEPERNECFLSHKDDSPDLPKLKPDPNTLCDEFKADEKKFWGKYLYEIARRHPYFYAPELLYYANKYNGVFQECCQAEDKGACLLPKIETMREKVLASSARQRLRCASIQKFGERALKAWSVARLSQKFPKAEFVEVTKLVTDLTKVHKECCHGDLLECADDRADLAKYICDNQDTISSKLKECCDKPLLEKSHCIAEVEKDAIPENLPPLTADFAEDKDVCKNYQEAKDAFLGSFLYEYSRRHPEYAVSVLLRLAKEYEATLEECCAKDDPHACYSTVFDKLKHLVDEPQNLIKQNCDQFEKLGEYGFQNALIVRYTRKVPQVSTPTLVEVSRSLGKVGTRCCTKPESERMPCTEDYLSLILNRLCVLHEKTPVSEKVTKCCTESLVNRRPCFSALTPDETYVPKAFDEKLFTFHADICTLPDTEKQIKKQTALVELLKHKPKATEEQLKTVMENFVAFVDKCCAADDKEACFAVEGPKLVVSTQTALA
Left-right determination factor 2 (Homo sapiens), sequence (O00292 whole entry, looked up): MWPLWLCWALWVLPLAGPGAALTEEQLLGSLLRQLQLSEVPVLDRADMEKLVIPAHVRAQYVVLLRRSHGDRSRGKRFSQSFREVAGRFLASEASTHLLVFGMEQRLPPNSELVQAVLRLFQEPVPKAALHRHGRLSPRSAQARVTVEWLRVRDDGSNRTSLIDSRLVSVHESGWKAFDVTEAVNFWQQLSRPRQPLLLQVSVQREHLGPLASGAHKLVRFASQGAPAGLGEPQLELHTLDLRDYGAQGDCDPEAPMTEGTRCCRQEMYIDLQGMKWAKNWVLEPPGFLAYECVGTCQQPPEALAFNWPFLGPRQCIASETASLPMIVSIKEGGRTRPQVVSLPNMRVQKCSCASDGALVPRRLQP
Torsin-1A-interacting protein 1 (Homo sapiens), sequence (Q5JTV8 whole entry, looked up): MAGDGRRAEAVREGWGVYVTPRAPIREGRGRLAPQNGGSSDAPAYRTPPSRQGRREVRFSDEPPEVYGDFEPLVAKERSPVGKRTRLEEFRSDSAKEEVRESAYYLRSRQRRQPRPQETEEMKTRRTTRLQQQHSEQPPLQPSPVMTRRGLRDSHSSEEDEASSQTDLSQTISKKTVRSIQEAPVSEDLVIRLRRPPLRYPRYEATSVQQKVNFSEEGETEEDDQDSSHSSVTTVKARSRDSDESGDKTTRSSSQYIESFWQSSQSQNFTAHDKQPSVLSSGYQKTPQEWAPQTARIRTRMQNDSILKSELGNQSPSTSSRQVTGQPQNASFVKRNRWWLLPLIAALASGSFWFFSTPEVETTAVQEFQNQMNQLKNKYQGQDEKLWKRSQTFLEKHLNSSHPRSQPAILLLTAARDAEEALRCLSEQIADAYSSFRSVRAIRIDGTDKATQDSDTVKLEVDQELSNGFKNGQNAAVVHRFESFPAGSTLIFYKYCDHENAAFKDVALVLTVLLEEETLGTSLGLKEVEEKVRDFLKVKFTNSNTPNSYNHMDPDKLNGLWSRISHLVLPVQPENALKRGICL

Turning to `O=c1cccc(-c2ccccc2Cl)o1`, the composite z-score in experiment [1] is 0.201; in experiment [3], -0.12; in [4], -0.559; in experiment [5] it was -0.503; in [6], -0.124; in experiment [7], 0.0952. Besides, the composite z-score is -0.593 in experiment [8]; 0.21 in experiment [9]; -0.183 in [10]; 0.18 in experiment [11]; -0.177 in [13]; -0.199 in experiment [14]. Also, the composite z-score in experiment [15] is -0.0836; in [16] it was -0.011; in experiment [17] it was -0.235; in experiment [18], 0.102; in experiment [19], 0.0431; in experiment [20] it was -0.415. The z-score in experiment [2] is -0.143. The composite Z-score in experiment [12] was 0.0241 (inactive).
Take `NC(=O)[C@@H]1[C@H]2C(=O)O[C@H](c3ccccc3)[C@H](c3ccccc3)N2[C@H](c2ccc(OCCO)cc2)[C@@]12C(=O)Nc1ccc(C#CC3=CCCCC3)cc12`: the composite z-score in experiment [1] is 1.36; in [3] it was 0.759; in experiment [4] it was 0.658; in [5] it was -0.223; in experiment [6], 0.0182; in [7], 0.031. Further, the composite z-score was 0.0415 in experiment [8]; 1.06 in experiment [9]; 0.711 in [10]; 0.768 in experiment [11]; -0.0665 in experiment [13]; 0.0086 in experiment [14]. The composite z-score in [15] amounted to 0.647; in experiment [16], 0.558; in [17], 0.0971; in experiment [18] it was 1.32; in experiment [19], 0.463; in experiment [20] it was 1.09. The same compound showed a z-score in experiment [2] of -3.2. For the same compound, the composite Z-score in experiment [12] was 2.02 (inactive).
In the case of `Cc1ccc(S[C@]2(C(=O)O)CC(=O)N(Cc3ccccc3C(F)(F)F)[C@@H]2c2ccc(CO)cc2I)cc1`, the composite z-score in experiment [1] was 0.4; in experiment [3], -1.66; in [4] it was -0.633; in experiment [5] it was -0.711; in experiment [6], -0.12; in [7], -0.315. Further, the composite z-score was -0.322 in [8]; -0.327 in experiment [9]; -0.247 in experiment [10]; 0.426 in [11]; -0.0716 in [13]; 0.0477 in [14]. Further, the composite z-score is 0.502 in experiment [15]; 1.74 in experiment [16]; 1.51 in experiment [17]; 0.406 in [18]; -0.673 in experiment [19]; -0.0929 in [20]. This compound also gave a z-score in [2] of -1.26. In addition, in experiment [12], the composite Z-score is 0.286 (inactive).
Take `CC(=O)Nc1cc(Br)ccc1C(=O)NCc1ccccc1`: the composite z-score in experiment [1] was 1.09; in experiment [3], -0.174; in [4], 0.851; in [5] it was 0.517; in experiment [6] it was -0.0346; in [7], -0.16. The composite z-score in [8] was -0.196; in experiment [9], 0.341; in experiment [10], 0.809; in experiment [11] it was 0.744; in experiment [13] it was -0.0311; in experiment [14], -0.123. The composite z-score is 0.23 in [15]; 1.18 in experiment [16]; -0.458 in experiment [17]; 0.494 in experiment [18]; -0.141 in experiment [19]; 0.811 in experiment [20]. The z-score in [2] is -0.0162. Besides, the composite Z-score in experiment [12] is -0.34 (inactive).
As to `O=C(O)[C@H]1C[C@H]2C(=O)N3CCC[C@H]3C(=O)N2[C@H]1c1ccc(O)cc1`, the composite z-score in experiment [1] was -0.124; in [3], -2.21; in experiment [4], -0.342; in experiment [5] it was 0.123; in experiment [6], -0.202; in experiment [7], -0.348. The composite z-score is -0.216 in experiment [8]; 0.319 in [9]; -1.55 in [10]; -2.04 in experiment [11]; -0.368 in experiment [13]; -0.176 in [14]. In addition, the composite z-score in [15] was 0.545; in [16] it was 0.193; in experiment [17], 0.107; in experiment [18], -0.132; in [19] it was -1.49; in [20], 0.298. Also, the z-score in experiment [2] was 0.253. In addition, the composite Z-score in experiment [12] is 0.0047 (inactive).

Values taken from PubChem BioAssay.
